Source: PubChem BioAssay AID492956 (The Scripps Research Institute Molecular Screening Center, 2010)
The whole screen tested about 340,000 compounds, of which about 3,300 (0.97%) were called active. The entries come from a sample that favours actives as a whole. Values without a mark were called inactive.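 Rule for the calls: active = inhibition above the mean over all tested compounds plus 3 SD (cut at about 30% in these data); inactive = the rest.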

Target: Platelet-activating factor acetylhydrolase 2, cytoplasmic (Homo sapiens) (UniProt Q99487)
Assay: inhibition of cytoplasmic PAF acetylhydrolase 2 – biochemical, fluorescence polarization, human, primary screen (AID 492956);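 note: inhibitors block probe labeling of enzyme so polarization drops; 0% = enzyme with DMSO and 100% = wells lacking PAFAH2 protein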
Details: recombinant PAFAH2, FP-rhodamine activity probe, at 3.39 µM, stronger effect = higher value

SMILES	inhibition
Cn1cccc1C(=O)OCC(=O)NCCc1ccccc1	12.9%
CC1(C)C2CCC1(CS(=O)(=O)NCCc1c[nH]c3ccccc13)C(=O)C2 (stereo unspecified)	4.84%
COc1ccc(NC(=O)CS(=O)(=O)c2ccccc2)cc1	-6.64%
CCOC(=O)C1=C(N)N(c2ccc(C)cc2)C2=C(C(=O)CCC2)C1c1cccs1 (stereo unspecified)	11%
CCc1cc(CNC(=O)CC2C(=O)NCCN2Cc2ccccc2C(F)(F)F)on1 (stereo unspecified)	-1.63%
N#Cc1nc(COc2ccc(Cl)cc2)oc1N1CCCC1	-5.85%
Cc1onc(C(=O)NCc2ccc(F)cc2)c1[N+](=O)[O-]	-3.19%
NC(=O)Nc1ccc(C(=O)OCC(=O)NC2CCCc3ccccc32)cc1 (stereo unspecified)	71.5% (active)
Cn1c2c(c(=O)n(C)c1=O)CN(Cc1ccco1)CN2	-2.71%
C=CCOc1ccc(/C=C/C(=O)OCC(=O)NC(C)c2ccc(F)cc2)cc1 (stereo unspecified)	33.1% (active)
Cc1cnc(C(=O)OCC(=O)NCCCc2ccccc2)cn1	4.7%
COc1ccc(C(=O)OCC(=O)c2ccc(Cl)s2)c(OC)c1OC	65.5% (active)
CC(CO)(CO)NC(=O)c1ccc(=O)[nH]n1	-12.6%
Clc1ccc(CSc2nnc3c(n2)[nH]c2ccccc23)cc1	-12.8%
CC(=O)c1nn(-c2ccc(C)cc2)cc1C(=O)c1cccc(Br)c1	1.51%
Cc1cc(C(=O)N/N=C/c2ccc(O)c([N+](=O)[O-])c2)c(C)n1-c1ccc(F)cc1	15.3%
O=C(COC(=O)CC1CC2CCC1C2)NC(=O)NC1CCCC1 (stereo unspecified)	1.25%
CC(=O)c1c(C)[nH]c(C(=O)OCC(=O)NCCC(C)C)c1C	30.4% (active)
COc1ccc(CCNC(=O)COC(=O)/C=C/c2cccs2)cc1OC	6.71%
CC1CCc2c(c3ccccc3[nH]c2=O)O1 (stereo unspecified)	-0.64%
CC1=C(C)CC(C(=O)NNC(=O)c2ccccc2O)C(C(=O)O)C1 (stereo unspecified)	-2.13%
C=C1c2cccc(OC)c2O[C@H](C(=O)OCC)[C@@H]1CCCCCC	2.29%
Cc1ccsc1C(=O)OCC(=O)NCCc1ccccc1	25.5%

SMILES	inhibition
O=[N+]([O-])c1ccc(O)c(/C=N/Nc2ccccc2[N+](=O)[O-])c1	51.1% (active)
COc1ccc(C2(CNC(=O)Cc3ccc(OC)c(OC)c3)CCCC2)cc1	0.3%
Cc1ccc2[nH]c(=O)c(CN3CCCCC3)c(-c3ccccc3)c2c1	6.01%
C/C=N/NC(=O)CCCC(=O)N/N=C/C	-3.09%
CCOC(=O)CCCN1CC(O)=C(c2nc3ccccc3s2)C1=N	34.8% (active)
O=c1c2c(nc3cc(-c4cccc(Cl)c4)[nH]n13)CCCC2	2.97%
O=C(CN1CCc2ccccc2C1)Nc1cccc(S(=O)(=O)N2CCOCC2)c1	5.27%
CC1=C(C(=O)OC2CCCCC2)C(c2ccccc2F)NC(=O)N1 (stereo unspecified)	-4.88%
Cc1ccc(OCC(=O)Nc2ccccc2Sc2ccc(Cl)cc2)c([N+](=O)[O-])n1	0.47%
Cn1nccc1NC(=O)CC(CC(=O)O)c1ccccc1 (stereo unspecified)	4.64%
Cc1cccc(C2C3=C(CCCC3=O)N=C3c4ccccc4C(=O)C32)c1 (stereo unspecified)	9.45%
COc1ccc(COC(=O)c2ccc(Cl)c(S(=O)(=O)N3CCOCC3)c2)cc1F	8%
CC(=O)Nc1ccccc1OC(=O)N1CCOCC1	7.14%
Nc1nc(SCc2cccc(Br)c2)n[nH]1	-14.7%
Cc1ccc(NC(=O)C2CCCN2C(=O)OCc2ccccc2)cc1C (stereo unspecified)	-10.9%
CCn1ncc(Br)c1C(=O)Nc1cc(C)ccc1F	4.13%
COC(=O)c1cc(C(=O)OCC(=O)Nc2cc(C)on2)cc([N+](=O)[O-])c1	-6.33%
Cc1c(C)c2c(OCC(=O)NCCCO)cc3c(c2oc1=O)CCC(C)(C)O3	72.5% (active)
CC(NC(=O)COC(=O)c1ccc2c(c1)OCO2)c1ccccc1 (stereo unspecified)	55% (active)
O=C1C=C(NS(=O)(=O)c2ccccc2)C(=O)c2ccccc21	5.32%
COC(=O)c1cc(OCC(=O)NC2CCCc3ccccc32)cc(C(=O)OC)c1 (stereo unspecified)	0.45%
O=C(COC(=O)c1ccc(F)cc1)NCCCc1ccccc1	21.2%
CC(NC(=O)CN1CCN(Cc2ccc(Cl)cc2)C1=O)c1ccc2c(c1)OCCO2 (stereo unspecified)	1.47%

SMILES	inhibition
O=S(=O)(c1ccc(NC(=S)NN=C(C2CC2)C2CC2)cc1)N1CCOCC1	8.93%
COCc1c(C(=O)OCC(=O)Nc2ccc(OC(F)F)cc2)oc2ccccc12	30.5% (active)
OC(CN1C2=NCCCN2c2ccccc21)c1ccc(Br)cc1 (stereo unspecified)	9.07%
COc1ccc(/C=C/C(=O)OCC(=O)NC2CCCCCC2)cc1OC	87.4% (active)
C=CCOc1ccc(/C=C/C(=O)OC(C)C(=O)Nc2ccc(NC(C)=O)cc2)cc1 (stereo unspecified)	-1.01%
CC(C)CNC(=O)COC(=O)/C=C/c1ccccc1[N+](=O)[O-]	72.8% (active)
COc1ccc(C(=O)NCC(=O)N/N=C/c2ccc([N+](=O)[O-])o2)cc1OC	0.4%
CN(C)S(=O)(=O)c1ccc(NC(=O)COC(=O)Cn2[nH]c(=O)c3ccccc3c2=O)cc1	1.37%
CC1=C(C(=O)Nc2ccc(Cl)cc2)C(c2ccco2)NC(=O)N1 (stereo unspecified)	0.63%
COc1cccc(NC(=O)[C@H](Cc2c[nH]c3ccccc23)NC(=O)[C@@H]2Cc3ccccc3CN2)c1	4.49%
COC(=O)C1=C(C)NC(=S)NC1c1ccc(OCC(=O)N2CC(C)OC(C)C2)c(OC)c1 (stereo unspecified)	-0.58%
O=C(OCc1cn(-c2ccc(Cl)c(Cl)c2)nn1)c1ccccc1Cl	44.2% (active)
CC(C)C1N=C2c3ccccc3N=C(SCC(=O)c3ccc(O)c(O)c3)N2C1=O (stereo unspecified)	43.8% (active)
COc1ccc(C(=O)COC(=O)c2nn(C)c(=O)c3ccccc23)c(OC)c1	1.19%
c1coc(-c2nc3nc4ccccc4n3nc2-c2ccco2)c1	45.7% (active)
Nc1ccc(C(=O)OCC(=O)NC2CCS(=O)(=O)C2)cc1[N+](=O)[O-] (stereo unspecified)	0.87%
CC(=O)Nc1cccc(C(=O)OCC(=O)Nc2nnc(-c3ccccc3)o2)c1	4.32%
O=C(NNc1nc(N2CCCC2)nc(N2CCCC2)n1)c1ccccc1	8.18%
N[C@@H](Cc1ccccc1)C(=O)N1CCC(C(=O)NCC(=O)Nc2ccc(F)cc2)CC1	-5.9%
O=C1CSC(=S)N1/N=C/c1ccc(O)c([N+](=O)[O-])c1	38.1% (active)
CCc1ccc2oc(-c3ccc(N)cc3)nc2c1	8.24%
CCOC(=O)NC(=O)/C(C#N)=C\c1ccccc1	-7.65%
O=C(c1cccnc1)N(c1cc2sc(=O)oc2c2ccccc12)S(=O)(=O)c1ccccc1	36.6% (active)

SMILES	inhibition
O=C(OCC(=O)N1CCCCCC1)c1ccc(Br)c(S(=O)(=O)N2CCOCC2)c1	8.68%
Cc1cc(=O)oc2c3c(cc(OCC(=O)N[C@H](C(=O)O)c4ccccc4)c12)OC(C)(C)CC3	18.3%
Clc1ccc(-c2nc3ccccn3c2CN2CCSCC2)cc1	3.86%
O=C(CN(Cc1ccccc1)C(=O)c1ccc2c(c1)OCCO2)NCc1ccc2c(c1)OCO2	1.54%
C/C(=N\OCC(=O)Nc1ccc(Br)cc1)c1cccs1	-0.72%
CSc1ncc(C(=O)NCCCc2ccccc2)c(C)n1	-6.77%
CC(C)C1C2=C(CC(C)(C)CC2=O)ON1c1ccccc1 (stereo unspecified)	-5.16%
COCCNC(=O)CN(Cc1ccco1)C(=O)CCC(=O)Nc1nccs1	-1%
COc1cc(C(=O)OCC(=O)NC(C)CCc2ccccc2)cc(OC)c1OC (stereo unspecified)	5.21%
CCn1c(/C=N/NC(=O)c2ccc(OC)cc2)nc2ccccc21	41.7% (active)
O=C(Cc1ccc(NC(=O)C2CCCN(C(=O)C3CCCCC3)C2)cc1)Nc1cccc(C(=O)N2CCCCC2)c1 (stereo unspecified)	-2.71%
O=C(CO/N=C/c1ccccc1OC(F)F)NC1CCCC1	4.52%
CCOc1ccccc1NC(=O)C1CCCN(C(=O)Nc2ccccc2)C1 (stereo unspecified)	8.64%
O=c1ccc2cc(S(=O)(=O)N3CCN(c4ccccc4)CC3)ccc2o1	-3.62%
O=C(COC(=O)c1ccc(Br)o1)NC12CC3CC(CC(C3)C1)C2	26.2%
COC(=O)c1sc(-c2ccc(C(C)(C)C)cc2)cc1NC(=O)/C=C/C(=O)O	-3.2%
CC(=O)c1c(C)[nH]c(C(=O)OCC(=O)Nc2cc(S(=O)(=O)N3CCCCC3)ccc2C)c1C	7.66%
CCn1c(N)c(Br)c(=O)[nH]c1=O	-4.56%
O=C(NCc1cccnc1)c1cccnc1Sc1ccc(Cl)cc1	2.4%
CCOc1ccc(/C=N/OCC(=O)NCc2cccs2)cc1	4.81%
CCCN(CC(=O)Nc1ccccc1C)C(=O)c1ccc2[nH]c3c(c2c1)CC(C)CC3 (stereo unspecified)	8.67%
O=C(Nc1ccc(Cl)cc1)C1c2cccc[n+]2CC(=O)N1Cc1ccc2c(c1)OCO2 (stereo unspecified)	43.6% (active)
